22 compounds from ChEMBL document CHEMBL5724796, “Tm Shift (DSF) assay results for EUbOPEN Chemogenomics Library” (2024) can be followed below.

Residues, ends and D or L forms follow the SMILES beside them. *: point of attachment. Cbz = O=C(OCc1ccccc1)*; CH2Cl = ClC*; CH2F = FC*

Holding throughout (details): Compound concentration 20.0 uM
The target of test [1] is Tyrosine-protein kinase ABL1 (Homo sapiens) (UniProt P00519).
The target of test [2] is Bromodomain-containing protein 4 (Homo sapiens) (UniProt O60885).
Test [3] deals with Cyclin-dependent kinase 2 (Homo sapiens) (UniProt P24941).
The target of test [4] is Casein kinase I isoform delta (Homo sapiens) (UniProt P48730).
Casein kinase I isoform delta (Homo sapiens), sequence (P48730 whole entry, looked up, canonical isoform): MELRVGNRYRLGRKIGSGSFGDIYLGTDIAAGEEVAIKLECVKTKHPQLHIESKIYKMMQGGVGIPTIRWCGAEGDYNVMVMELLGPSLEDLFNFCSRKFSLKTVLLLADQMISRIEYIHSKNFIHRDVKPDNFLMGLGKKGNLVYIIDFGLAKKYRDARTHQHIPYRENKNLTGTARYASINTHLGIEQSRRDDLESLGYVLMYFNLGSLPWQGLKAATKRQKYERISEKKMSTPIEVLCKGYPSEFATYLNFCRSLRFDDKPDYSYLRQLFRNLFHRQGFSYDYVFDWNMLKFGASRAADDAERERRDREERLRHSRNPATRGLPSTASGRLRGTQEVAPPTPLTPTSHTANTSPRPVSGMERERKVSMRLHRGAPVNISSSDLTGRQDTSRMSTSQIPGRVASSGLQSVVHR
Test [5] concerns the target Glycogen synthase kinase-3 beta (Homo sapiens) (UniProt P49841).
In test [6] the target is Mitogen-activated protein kinase 1 (Homo sapiens) (UniProt P28482).
Mitogen-activated protein kinase 1 (Homo sapiens), sequence (P28482 whole entry): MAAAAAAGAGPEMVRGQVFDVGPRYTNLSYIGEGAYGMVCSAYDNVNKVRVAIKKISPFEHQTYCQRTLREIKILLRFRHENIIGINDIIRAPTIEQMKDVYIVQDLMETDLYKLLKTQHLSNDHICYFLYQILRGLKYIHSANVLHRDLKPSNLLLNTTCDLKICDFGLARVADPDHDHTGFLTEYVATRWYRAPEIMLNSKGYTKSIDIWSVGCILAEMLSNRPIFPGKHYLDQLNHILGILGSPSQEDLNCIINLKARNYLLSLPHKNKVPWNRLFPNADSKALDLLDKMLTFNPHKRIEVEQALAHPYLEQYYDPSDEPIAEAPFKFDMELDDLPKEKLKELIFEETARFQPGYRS
In test [7] the target is T1, Aurora kinase A (Homo sapiens) (UniProt O14965).
T1 sequence (whole entry): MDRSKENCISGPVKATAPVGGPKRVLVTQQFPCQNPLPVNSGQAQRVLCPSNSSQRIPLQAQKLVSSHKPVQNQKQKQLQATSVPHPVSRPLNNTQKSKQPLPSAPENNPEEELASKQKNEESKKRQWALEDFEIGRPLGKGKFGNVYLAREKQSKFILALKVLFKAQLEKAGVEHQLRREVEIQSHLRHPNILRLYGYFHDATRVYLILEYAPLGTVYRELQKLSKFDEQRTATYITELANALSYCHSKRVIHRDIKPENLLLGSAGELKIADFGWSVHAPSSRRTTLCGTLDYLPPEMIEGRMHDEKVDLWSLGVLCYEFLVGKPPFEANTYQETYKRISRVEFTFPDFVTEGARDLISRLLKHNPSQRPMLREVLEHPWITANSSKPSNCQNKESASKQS

The target in test [8] is T2, Transcription intermediary factor 1-alpha (Homo sapiens) (UniProt O15164).
T2 sequence (whole entry): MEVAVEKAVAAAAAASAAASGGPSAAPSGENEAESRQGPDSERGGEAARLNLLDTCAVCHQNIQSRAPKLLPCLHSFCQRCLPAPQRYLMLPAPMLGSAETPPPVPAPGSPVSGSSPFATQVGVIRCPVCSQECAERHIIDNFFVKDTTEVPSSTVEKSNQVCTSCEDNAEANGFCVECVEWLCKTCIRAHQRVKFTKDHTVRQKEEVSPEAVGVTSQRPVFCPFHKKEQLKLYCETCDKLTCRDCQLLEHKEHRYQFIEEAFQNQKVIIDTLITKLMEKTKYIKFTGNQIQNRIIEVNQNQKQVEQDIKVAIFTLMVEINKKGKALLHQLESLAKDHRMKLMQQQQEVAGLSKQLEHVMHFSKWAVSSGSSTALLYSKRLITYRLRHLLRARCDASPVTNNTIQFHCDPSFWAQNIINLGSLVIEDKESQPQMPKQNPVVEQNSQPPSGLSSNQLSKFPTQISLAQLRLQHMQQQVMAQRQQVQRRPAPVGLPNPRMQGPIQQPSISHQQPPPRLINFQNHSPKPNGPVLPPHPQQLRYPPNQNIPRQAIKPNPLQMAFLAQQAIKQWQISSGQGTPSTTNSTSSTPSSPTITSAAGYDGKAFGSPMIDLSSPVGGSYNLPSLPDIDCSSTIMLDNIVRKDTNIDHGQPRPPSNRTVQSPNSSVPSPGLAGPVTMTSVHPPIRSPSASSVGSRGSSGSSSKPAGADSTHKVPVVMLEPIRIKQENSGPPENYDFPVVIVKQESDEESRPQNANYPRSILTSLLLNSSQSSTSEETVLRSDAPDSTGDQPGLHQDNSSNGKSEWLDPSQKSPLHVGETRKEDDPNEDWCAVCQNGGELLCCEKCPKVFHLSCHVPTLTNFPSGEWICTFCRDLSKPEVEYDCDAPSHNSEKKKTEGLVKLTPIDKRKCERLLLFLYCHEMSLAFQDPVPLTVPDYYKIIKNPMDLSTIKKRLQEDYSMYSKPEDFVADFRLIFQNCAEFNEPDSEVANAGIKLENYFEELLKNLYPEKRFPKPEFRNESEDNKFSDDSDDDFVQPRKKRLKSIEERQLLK

Tyrosine-protein kinase ABL1 (Homo sapiens), sequence (P00519 whole entry): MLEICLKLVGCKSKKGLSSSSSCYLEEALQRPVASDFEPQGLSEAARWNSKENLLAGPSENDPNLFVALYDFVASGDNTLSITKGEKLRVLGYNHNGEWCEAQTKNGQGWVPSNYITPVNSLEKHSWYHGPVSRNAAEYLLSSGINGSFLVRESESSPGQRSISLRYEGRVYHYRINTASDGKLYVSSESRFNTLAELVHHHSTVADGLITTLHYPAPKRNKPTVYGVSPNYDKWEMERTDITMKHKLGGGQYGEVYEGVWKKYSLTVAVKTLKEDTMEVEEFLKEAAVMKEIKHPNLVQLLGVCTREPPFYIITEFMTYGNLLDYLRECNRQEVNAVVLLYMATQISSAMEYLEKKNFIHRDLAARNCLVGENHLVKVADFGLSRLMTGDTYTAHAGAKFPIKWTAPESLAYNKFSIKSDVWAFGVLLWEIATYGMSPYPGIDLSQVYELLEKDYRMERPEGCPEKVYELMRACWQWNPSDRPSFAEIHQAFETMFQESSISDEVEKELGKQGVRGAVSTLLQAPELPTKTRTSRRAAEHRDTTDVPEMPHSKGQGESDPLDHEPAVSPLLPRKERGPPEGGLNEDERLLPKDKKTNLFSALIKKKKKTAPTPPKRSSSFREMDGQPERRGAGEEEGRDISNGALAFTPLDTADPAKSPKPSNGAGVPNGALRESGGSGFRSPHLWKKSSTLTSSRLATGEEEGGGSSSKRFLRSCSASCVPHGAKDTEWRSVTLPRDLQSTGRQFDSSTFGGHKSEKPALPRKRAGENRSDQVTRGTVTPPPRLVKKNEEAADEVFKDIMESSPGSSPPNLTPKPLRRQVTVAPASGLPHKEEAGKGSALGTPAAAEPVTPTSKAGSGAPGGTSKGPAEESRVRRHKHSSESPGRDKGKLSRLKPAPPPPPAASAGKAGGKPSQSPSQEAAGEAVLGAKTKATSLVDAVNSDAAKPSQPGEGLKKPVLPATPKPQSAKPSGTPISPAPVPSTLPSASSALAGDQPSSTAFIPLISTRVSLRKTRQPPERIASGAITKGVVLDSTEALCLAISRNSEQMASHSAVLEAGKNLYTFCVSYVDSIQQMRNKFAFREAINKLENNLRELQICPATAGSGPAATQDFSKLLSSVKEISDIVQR
Glycogen synthase kinase-3 beta (Homo sapiens), sequence (P49841 whole entry, looked up): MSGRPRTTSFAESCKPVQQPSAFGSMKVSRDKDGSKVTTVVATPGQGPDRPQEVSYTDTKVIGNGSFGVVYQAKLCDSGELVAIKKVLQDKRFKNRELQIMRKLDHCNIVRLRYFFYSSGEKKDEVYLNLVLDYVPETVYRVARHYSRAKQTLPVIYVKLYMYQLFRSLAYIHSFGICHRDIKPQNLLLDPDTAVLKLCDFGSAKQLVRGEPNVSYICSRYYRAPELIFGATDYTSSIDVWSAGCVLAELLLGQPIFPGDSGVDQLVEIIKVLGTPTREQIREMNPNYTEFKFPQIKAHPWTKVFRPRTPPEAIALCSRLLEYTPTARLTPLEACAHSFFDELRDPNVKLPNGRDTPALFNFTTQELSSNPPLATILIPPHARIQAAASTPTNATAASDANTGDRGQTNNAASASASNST

One may read the ΔTm as the shift of the melting midpoint relative to a reference. In the case of `COc1ncc(C)c(-c2ccc3c(c2)[nH]c(=O)c2cnn([C@H]4CCOC4)c23)c1C`, the ΔTm in test [1] is 1.31 °C; in test [2] it was -3.36 °C; in test [3], -0.21 °C; in test [4] it was -0.26 °C; in test [5], 0.55 °C; in test [6], -0.06 °C. In addition, the shift in melting temperature (ΔTm) in test [7] was -2.59 °C; in test [8], -0.98 °C.

Consider `O=C(Cc1ccccc1)c1cc(O)c(O)c([N+](=O)[O-])c1`, for which the ΔTm is 0.39 °C in test [1]; -1.83 °C in test [2]; 0.33 °C in test [3]; -0.3 °C in test [4]; -0.88 °C in test [5]; 0.35 °C in test [6]. Also, the values for the ΔTm in test [7] and in test [8] were 0 °C and 1.83 °C, respectively.

Consider `N[C@](CCCCB(O)O)(CCN1CCCCC1)C(=O)O`, for which the ΔTm in test [1] was 0.12 °C; in test [2], 2.02 °C; in test [3], 1.3 °C; in test [4] it was -0.19 °C; in test [5], -0.19 °C; in test [6], 0.26 °C. In addition, the ΔTm in test [7] is -1.26 °C; in test [8] it was 0.59 °C.

Consider `Cc1cc(C(=O)CN2CCCCC2)c(C)n1-c1ccc(Cl)cc1`, for which the ΔTm in test [1] is -0.03 °C; in test [2] it was -2.43 °C; in test [3] it was 0.02 °C; in test [4], -0.16 °C; in test [5] it was -0.07 °C; in test [6], 0.08 °C. In addition, the ΔTm was -1.42 °C in test [7] and -0.41 °C in test [8].

Regarding `Cc1cccc(Nc2ccncc2S(=O)(=O)NC(=O)NC(C)C)c1`, the ΔTm was 0.72 °C in test [1]; -2.84 °C in test [2]; -0.02 °C in test [3]; -0.02 °C in test [4]; -0.74 °C in test [5]; 0.43 °C in test [6]. For the same compound, the ΔTm in test [7] was -2.33 °C; in test [8] it was 0.72 °C.

For `O=C1c2ccccc2C(=O)c2oc(-c3ccc(F)cc3)nc21`, the ΔTm in test [1] is 0.01 °C; in test [2], -1.84 °C; in test [3], -0.07 °C; in test [4] it was -0.12 °C; in test [5] it was -0.33 °C; in test [6], 0.17 °C. Further, the ΔTm in test [7] is -2.4 °C; in test [8], -0.61 °C.

Take `CC(C)(C)c1ccc(CN(C(=O)CN(Cc2c(F)c(F)c(F)c(F)c2F)S(=O)(=O)c2ccc(F)cc2)c2ccc(C(=O)NO)cc2)cc1`: the thermal shift (ΔTm) in test [1] was 1.56 °C; in test [2], 8.81 °C; in test [3] it was 9.04 °C; in test [4], -5.74 °C; in test [5], 14.4 °C; in test [6], -2.29 °C. Besides, the figures for the shift in melting temperature (ΔTm) in test [7] and in test [8] were 9.93 °C and 0 °C, respectively.

As for `O=C1CCc2cc(OCCCCc3nnnn3C3CCCCC3)ccc2N1`, the shift in melting temperature (ΔTm) in test [1] was 0.01 °C; in test [2], -0.81 °C; in test [3] it was -0.24 °C; in test [4], -0.48 °C; in test [5], -0.04 °C; in test [6], 0.01 °C. Further, the thermal shift (ΔTm) in test [7] is -1.24 °C; in test [8] it was -0.24 °C.

Consider `CC(C)(C)OC(=O)Nc1ccc(CNc2nccc(Nc3cc(C(=O)OC(C)(C)C)[nH]n3)n2)cc1`, for which the thermal shift (ΔTm) was 2.57 °C in test [1]; -0.88 °C in test [2]; 5.67 °C in test [3]; 0.13 °C in test [4]; 0.97 °C in test [5]; -2.08 °C in test [6]. Moreover, the figures for the shift in melting temperature (ΔTm) in test [7] and in test [8] were 26.1 °C and 0.26 °C, respectively.

Turning to `Cc1cc(C(=O)N2CCN(C3CN(C(=O)c4ccc(-c5ccccc5)cc4)C3)CC2)no1`, the ΔTm was 0.78 °C in test [1]; -2.08 °C in test [2]; -0.01 °C in test [3]; 0.33 °C in test [4]; 0 °C in test [5]; 0.28 °C in test [6]. The values for the ΔTm in test [7] and in test [8] were 0 °C and -0.09 °C, respectively.

Turning to `Cc1cc(/N=N/c2ccc(S(=O)(=O)Nc3ccccn3)cc2)c(N)cc1O`, the shift in melting temperature (ΔTm) was 0.27 °C in test [1]; 9 °C in test [2]; 1.3 °C in test [3]; -0.2 °C in test [4]; -0.93 °C in test [5]; 0.31 °C in test [6]. Besides, the values for the ΔTm in test [7] and in test [8] were -2.28 °C and 1 °C, respectively.

Consider `Fc1ccc(CNc2ncnc3ccc(F)cc23)cc1`, for which the thermal shift (ΔTm) is 1.11 °C in test [1]; -2.88 °C in test [2]; 0.04 °C in test [3]; 0.46 °C in test [4]; 0.18 °C in test [5]; 0.19 °C in test [6]. In addition, the ΔTm in test [7] is -1.03 °C; in test [8] it was -0.4 °C.

With `COc1ccccc1[C@H]1[C@H](C(=O)O)[C@H](c2ccccc2OC)[C@H]1C(=O)Oc1cccc2ccccc12`, the ΔTm in test [1] is 0.47 °C; in test [2], -2.56 °C; in test [3], -0.65 °C; in test [4], -3.09 °C; in test [5] it was 0 °C; in test [6] it was -0.07 °C. The thermal shift (ΔTm) is -2.4 °C in test [7] and -2.09 °C in test [8].

Regarding `O=C(O)[C@@H]1CCCN(C(=O)n2cnc(-c3ccc(-c4cnc(N5CCOCC5)nc4)cc3)n2)[C@H]1c1ccccc1`, the ΔTm in test [1] was 0.15 °C; in test [2], -1.06 °C; in test [3], -1.79 °C; in test [4] it was 1.27 °C; in test [5], -3.37 °C; in test [6], 0.69 °C. The values for the thermal shift (ΔTm) in test [7] and in test [8] were -5.07 °C and 0 °C, respectively.

In the case of `Cc1c(F)c(N)cc(C(=O)Nc2cc(-n3cc(C(=O)NCCCN4CCOCC4)nn3)ccc2N2CCN(C)CC2)c1Cl`, the ΔTm is 0.14 °C in test [1]; -3.1 °C in test [2]; 0.07 °C in test [3]; 0.04 °C in test [4]; -0.82 °C in test [5]; 0.14 °C in test [6]. Also, the ΔTm in test [7] was -2.25 °C; in test [8] it was -0.56 °C.

Take `O=C(c1cc(Cl)c(O)c(Cl)c1)N1CS(=O)(=O)c2ccccc21`: the ΔTm in test [1] was 0.71 °C; in test [2] it was -0.92 °C; in test [3], 0.15 °C; in test [4], -0.26 °C; in test [5], 0.51 °C; in test [6] it was 0.24 °C. In addition, the results for the ΔTm in test [7] and in test [8] were -2.22 °C and -0.84 °C, respectively.

Consider `NC(=O)c1cc(F)cc2c1C(=O)N(C1CCN(C3CCC(F)(F)CC3)CC1)C2`, for which the shift in melting temperature (ΔTm) was 0 °C in test [1]; -1.47 °C in test [2]; 0.02 °C in test [3]; 0.25 °C in test [4]; -0.85 °C in test [5]; 0.19 °C in test [6]. In addition, the thermal shift (ΔTm) was -1.86 °C in test [7] and 1.35 °C in test [8].

In the case of `Nc1ncnc2c1c(I)cn2[C@@H]1O[C@H](CO)[C@@H](O)[C@H]1O`, the shift in melting temperature (ΔTm) was 2.62 °C in test [1]; -1.63 °C in test [2]; 5.37 °C in test [3]; 6.51 °C in test [4]; 3.65 °C in test [5]; 1.9 °C in test [6]. For the same compound, the results for the thermal shift (ΔTm) in test [7] and in test [8] were 1.18 °C and 0.89 °C, respectively.

For the compound `O=C(c1cc(O)c(O)c([N+](=O)[O-])c1)c1ccccc1F`, the ΔTm in test [1] was 0.42 °C; in test [2], -1.18 °C; in test [3], 0.1 °C; in test [4], 0.37 °C; in test [5] it was 0.05 °C; in test [6], 0.25 °C. Besides, the ΔTm in test [7] is -1.23 °C; in test [8], 0.61 °C.

Turning to `CC(=O)N[C@@H](Cc1ccccc1)C(=O)N[C@@H](CC(C)C)C(=O)N[C@H](C(=O)N[C@@H](CC(=O)O)C(=O)CCl)[C@@H](C)O` (Ac-FLTD-CH2Cl), the ΔTm was 0.28 °C in test [1]; -2.88 °C in test [2]; 0.03 °C in test [3]; 0.15 °C in test [4]; -0.18 °C in test [5]; -0.16 °C in test [6]. Moreover, the thermal shift (ΔTm) was -0.89 °C in test [7] and -0.91 °C in test [8].

As to `O=C(O)/C(S)=C/c1c[nH]c2ccc(F)cc12`, the thermal shift (ΔTm) in test [1] was -1 °C; in test [2] it was -4.6 °C; in test [3], -0.97 °C; in test [4], 0.7 °C; in test [5] it was -0.98 °C; in test [6] it was 0.11 °C. Further, the figures for the thermal shift (ΔTm) in test [7] and in test [8] were 0.25 °C and -2.02 °C, respectively.

For `O=C(NC(Cc1ccccc1)C(=O)NC(Cc1ccccc1)C(=O)CF)OCc1ccccc1` (stereo not drawn) (Cbz-Phe-Phe-CH2F; configuration not given here), the ΔTm is 0.45 °C in test [1]; -0.83 °C in test [2]; 0.11 °C in test [3]; -0.3 °C in test [4]; 0.04 °C in test [5]; 0.22 °C in test [6]. The ΔTm in test [7] is -2.32 °C; in test [8], 1.22 °C.
